Test results taken from ChEMBL document CHEMBL3433997, “St. Jude Leishmania screening dataset” (2016).

The compounds below were run against Solute carrier family 2, facilitated glucose transporter member 1 (Homo sapiens) (UniProt P11166) (assay: ST_JUDE_LEISH: Cytotoxicity at 2uM final concentration against transgenic Leishmania Mexicana promastigotes LmGLUT1 that are glucose transport deficient and complemented with the human glucose transporter GLUT1. Activity is measured by DNA content using SYBR green in vitro).
Sequence of Solute carrier family 2, facilitated glucose transporter member 1 (Homo sapiens) (P11166 whole entry): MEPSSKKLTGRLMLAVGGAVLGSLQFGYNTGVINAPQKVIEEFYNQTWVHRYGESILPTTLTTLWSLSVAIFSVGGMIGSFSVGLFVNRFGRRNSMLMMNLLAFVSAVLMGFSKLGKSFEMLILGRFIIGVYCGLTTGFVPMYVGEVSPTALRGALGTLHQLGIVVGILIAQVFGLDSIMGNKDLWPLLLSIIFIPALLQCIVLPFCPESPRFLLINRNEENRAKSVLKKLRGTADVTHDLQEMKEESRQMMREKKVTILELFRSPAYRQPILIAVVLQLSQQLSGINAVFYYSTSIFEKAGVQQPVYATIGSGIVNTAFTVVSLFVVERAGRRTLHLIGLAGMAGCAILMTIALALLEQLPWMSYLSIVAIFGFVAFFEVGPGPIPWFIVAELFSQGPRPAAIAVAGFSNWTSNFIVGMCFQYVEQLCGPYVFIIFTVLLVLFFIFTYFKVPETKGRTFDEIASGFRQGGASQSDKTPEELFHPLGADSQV
Type: functional

Row | SMILES | inhibition
1 | Ic1cc(Nc2ncnc3ccsc23)ccc1OCc1ccccc1 | 0.8%
2 | c1ccc(-n2ncc(CNCc3ccc(-c4cccc(-c5nc6ccccc6[nH]5)c4)cc3)n2)cc1 | 1.76%
3 | CC(C)(C)c1ccc(NC(=O)c2ccc(CN3CCCN(Cc4cccc(O)c4)CC3)cc2)cc1 | 0.52%
4 | CC(=O)Nc1ccc(Nc2cc(C)nc(Nc3ccc(NC(C)=O)cc3)n2)cc1 | 2.12%
5 | Cc1ccccc1C1CCN(C2CCC(NC(=O)/C=C/c3ccc(F)c(F)c3)CC2)CC1 (stereo not given) | -1.77%
6 | COC(=O)c1cccc(CNCc2ccc(-c3ccc(-c4nc5cc(F)ccc5[nH]4)cc3)cc2)c1 | 13%
7 | COc1ccc2nccc([C@@H](O)CN3CCC(NC(=O)c4cc5c(F)cc(F)cc5[nH]4)CC3)c2c1 | 18.1%
8 | N=C(NCCCCCCCCNC(=N)Nc1ccc(Cl)cc1)Nc1ccc(Cl)cc1 | 5.92%
9 | CCN(CC)CCN(Cc1ccc(-c2ccc(C(F)(F)F)cc2)cc1)C(=O)Cn1c(CCc2ccc(F)c(F)c2)cc(=O)c2ccccc21 | 7.8%
10 | CN1CCN(c2ccnc3ccc(NC(=O)Nc4ccc(-c5ccncc5)c(C#N)c4)cc23)CC1 | -0.68%
11 | O=C1NC(c2ccc(N3CCCCCC3)cc2)Nc2ccccc21 (stereo not given) | 6.32%
12 | CN(C)CCNCc1cccc(-c2ccc3c(Nc4ccc(Oc5ccccn5)cc4)ccnc3c2)c1 | 0.48%
13 | Nc1nc(N)c2c(Cc3ccc(Br)cc3)cccc2n1 | 2.61%
14 | CC(C)[C@H](NC(=O)NC1CCC(CCN2C3CCC2CC(OC(=O)C(CO)c2ccccc2)C3)CC1)C(O)(c1ccccc1)c1ccccc1 (stereo not given in full) | 3.62%
15 | CC(C)NCc1ccc(-c2cccc(CN3CCC(c4ccccc4)CC3)c2)c(C(=O)NCC2CCCCC2)c1 | 7.97%
16 | COc1ccc(C(C)Nc2nc(N)c3cc(OC)c(OC)cc3n2)cc1 (stereo not given) | 4.72%
17 | Nc1nc(N)c2nc(C3CC=CCC3)c(N)nc2n1 (stereo not given) | 2.95%
18 | COc1cccc(-n2ncc3c(N/N=C/c4ccc(CN(C)CCN(C)C)cc4)ncnc32)c1 | 10.7%
19 | Cc1nc2ccc(S(=O)(=O)Nc3ccc(C(=O)N[C@@H](CCC(=O)O)C(=O)O)cc3)cc2c(=O)[nH]1 | 0.38%
20 | Nc1nc(N)c2cc(NC(=O)c3ccc(Cl)c(Cl)c3)ccc2n1 | 5.31%

Row | SMILES | inhibition
21 | Cc1cc(NCc2ccccc2)nc(NCc2ccccc2)n1 | 11.8%
22 | N#Cc1ccc2[nH]c(-c3cc(-c4cccc(F)c4)cnc3N)nc2c1 | 6.56%
23 | CC(=O)c1ccc(N2CCN(C(=O)Nc3ccc(Cl)cc3)CC2)cc1 | 9.4%
24 | CN1CCC(C(=O)Nc2cccc(-c3ccc(-c4nc5cc(C(F)(F)F)ccc5[nH]4)s3)c2)CC1 | 9.29%
25 | Cc1cc(C2CCN(CCCCNC(=O)c3ccc(NC(=O)c4ccc(Cl)cc4)cc3)CC2)c(C)cc1OCc1ccccn1 | 2.54%
26 | Cc1cccc(OC2CCN(c3ncc(C(=O)NCCCN4CCCC4=O)cc3Cl)CC2)c1 | 0.59%
27 | CN(CCCCN)Cc1ccc(-c2ccc(Cl)cc2)cc1 | 21.7%
28 | O=C(N[C@@H](CC1CCCCC1)C(=O)NCCN1CCCCC1)c1ccc(O)c(-c2cccc(C(F)(F)F)c2)c1 | 2.41%
29 | Brc1ccsc1-c1nc(NC2CCN(Cc3ccccc3)CC2)no1 | -0.23%
30 | O=C(/C=C/c1ccc(F)cc1)NC1CCC(CCN2CCc3ccccc3CC2)CC1 (stereo not given) | 7.03%
31 | CN1CCN(c2ccnc3ccc(NC(=O)Cc4ccc(Br)c5ccccc45)cc23)CC1 | 0.81%
32 | NCC(NC(=O)c1ccc(-c2c[nH]c3ncccc23)s1)c1ccccc1 (stereo not given) | 51.9%
33 | Cc1cccc2nc(-c3cccc(-c4ccc(NC(=O)C(C)CN5CCOCC5)cc4)c3)[nH]c12 (stereo not given) | 3.62%
34 | Oc1ccc2nc(NCCCc3ccccc3)nc(NCCc3ccccc3)c2c1 | 3.71%
35 | COc1ccc(CN2C(=S)N(Cc3ccccc3)C(=O)C2CC(=O)Nc2ccccc2)cc1OC (stereo not given) | 0.79%
36 | CCOC(=O)C1=C(C)N=c2sc(=Cc3cc(Cl)ccc3O)c(=O)n2C1c1cc(OC)c(OC)cc1Br (stereo not given) | 7%
37 | CCN(CC)c1ccc(-c2nc3cc(Cl)cnc3[nH]2)cc1 | 5.04%
38 | COc1ccc(NC(=O)c2csc(-c3cc(NC(=O)c4ccnc(N5CCCC5)c4)ccc3C)c2)cc1N1CCN(C)CC1 | 1.89%
39 | O=C(NCCc1ccc(O)cc1)n1c2ccccc2c2ccccc21 | 2.7%
40 | Cc1c(C)n(Cc2ccccc2)c2ncnc(OC3CCN(CC(=O)NCC4CC4)CC3)c12 | 1.84%

The compounds below were run against Hexose transporter 1 (Plasmodium falciparum) (UniProt O97467) (assay: ST_JUDE_LEISH: Cytotoxicity at 2uM final concentration against transgenic Leishmania Mexicana promastigotes LmPfHT that are glucose transport deficient and complemented with the Plasmodium falciparum hexose transporter. Activity is measured by DNA content using SYBR green in vitro).
Type: functional

Row | SMILES | inhibition
41 | Ic1cc(Nc2ncnc3ccsc23)ccc1OCc1ccccc1 | 0.85%
42 | c1ccc(-n2ncc(CNCc3ccc(-c4cccc(-c5nc6ccccc6[nH]5)c4)cc3)n2)cc1 | 1.26%
43 | CC(C)(C)c1ccc(NC(=O)c2ccc(CN3CCCN(Cc4cccc(O)c4)CC3)cc2)cc1 | 0.08%
44 | CC(=O)Nc1ccc(Nc2cc(C)nc(Nc3ccc(NC(C)=O)cc3)n2)cc1 | 5.08%
45 | Cc1ccccc1C1CCN(C2CCC(NC(=O)/C=C/c3ccc(F)c(F)c3)CC2)CC1 (stereo not given) | -1.74%
46 | COC(=O)c1cccc(CNCc2ccc(-c3ccc(-c4nc5cc(F)ccc5[nH]4)cc3)cc2)c1 | 6.26%
47 | COc1ccc2nccc([C@@H](O)CN3CCC(NC(=O)c4cc5c(F)cc(F)cc5[nH]4)CC3)c2c1 | 20.8%
48 | N=C(NCCCCCCCCNC(=N)Nc1ccc(Cl)cc1)Nc1ccc(Cl)cc1 | 0.99%
49 | CCN(CC)CCN(Cc1ccc(-c2ccc(C(F)(F)F)cc2)cc1)C(=O)Cn1c(CCc2ccc(F)c(F)c2)cc(=O)c2ccccc21 | 7.35%
50 | CN1CCN(c2ccnc3ccc(NC(=O)Nc4ccc(-c5ccncc5)c(C#N)c4)cc23)CC1 | -2.42%
51 | O=C1NC(c2ccc(N3CCCCCC3)cc2)Nc2ccccc21 (stereo not given) | 4.82%
52 | CN(C)CCNCc1cccc(-c2ccc3c(Nc4ccc(Oc5ccccn5)cc4)ccnc3c2)c1 | 1.4%
53 | Nc1nc(N)c2c(Cc3ccc(Br)cc3)cccc2n1 | 4.39%
54 | CC(C)[C@H](NC(=O)NC1CCC(CCN2C3CCC2CC(OC(=O)C(CO)c2ccccc2)C3)CC1)C(O)(c1ccccc1)c1ccccc1 (stereo not given in full) | 3.92%
55 | CC(C)NCc1ccc(-c2cccc(CN3CCC(c4ccccc4)CC3)c2)c(C(=O)NCC2CCCCC2)c1 | 8.3%
56 | COc1ccc(C(C)Nc2nc(N)c3cc(OC)c(OC)cc3n2)cc1 (stereo not given) | 4.66%
57 | Nc1nc(N)c2nc(C3CC=CCC3)c(N)nc2n1 (stereo not given) | 3.81%
58 | COc1cccc(-n2ncc3c(N/N=C/c4ccc(CN(C)CCN(C)C)cc4)ncnc32)c1 | 10.3%
59 | Cc1nc2ccc(S(=O)(=O)Nc3ccc(C(=O)N[C@@H](CCC(=O)O)C(=O)O)cc3)cc2c(=O)[nH]1 | -1.45%
60 | Nc1nc(N)c2cc(NC(=O)c3ccc(Cl)c(Cl)c3)ccc2n1 | 2.01%

Row | SMILES | inhibition
61 | Cc1cc(NCc2ccccc2)nc(NCc2ccccc2)n1 | 5.78%
62 | N#Cc1ccc2[nH]c(-c3cc(-c4cccc(F)c4)cnc3N)nc2c1 | 7.71%
63 | CC(=O)c1ccc(N2CCN(C(=O)Nc3ccc(Cl)cc3)CC2)cc1 | 7.37%
64 | CN1CCC(C(=O)Nc2cccc(-c3ccc(-c4nc5cc(C(F)(F)F)ccc5[nH]4)s3)c2)CC1 | 10%
65 | Cc1cc(C2CCN(CCCCNC(=O)c3ccc(NC(=O)c4ccc(Cl)cc4)cc3)CC2)c(C)cc1OCc1ccccn1 | 2.64%
66 | Cc1cccc(OC2CCN(c3ncc(C(=O)NCCCN4CCCC4=O)cc3Cl)CC2)c1 | 2.47%
67 | CN(CCCCN)Cc1ccc(-c2ccc(Cl)cc2)cc1 | 19.1%
68 | O=C(N[C@@H](CC1CCCCC1)C(=O)NCCN1CCCCC1)c1ccc(O)c(-c2cccc(C(F)(F)F)c2)c1 | 3.95%
69 | Brc1ccsc1-c1nc(NC2CCN(Cc3ccccc3)CC2)no1 | 5.86%
70 | O=C(/C=C/c1ccc(F)cc1)NC1CCC(CCN2CCc3ccccc3CC2)CC1 (stereo not given) | 5.64%
71 | CN1CCN(c2ccnc3ccc(NC(=O)Cc4ccc(Br)c5ccccc45)cc23)CC1 | 0.37%
72 | NCC(NC(=O)c1ccc(-c2c[nH]c3ncccc23)s1)c1ccccc1 (stereo not given) | 56.6%
73 | Cc1cccc2nc(-c3cccc(-c4ccc(NC(=O)C(C)CN5CCOCC5)cc4)c3)[nH]c12 (stereo not given) | 2.93%
74 | Oc1ccc2nc(NCCCc3ccccc3)nc(NCCc3ccccc3)c2c1 | 4.97%
75 | COc1ccc(CN2C(=S)N(Cc3ccccc3)C(=O)C2CC(=O)Nc2ccccc2)cc1OC (stereo not given) | -0.87%
76 | CCOC(=O)C1=C(C)N=c2sc(=Cc3cc(Cl)ccc3O)c(=O)n2C1c1cc(OC)c(OC)cc1Br (stereo not given) | 6.74%
77 | CCN(CC)c1ccc(-c2nc3cc(Cl)cnc3[nH]2)cc1 | 5.32%
78 | COc1ccc(NC(=O)c2csc(-c3cc(NC(=O)c4ccnc(N5CCCC5)c4)ccc3C)c2)cc1N1CCN(C)CC1 | 2.56%
79 | O=C(NCCc1ccc(O)cc1)n1c2ccccc2c2ccccc21 | 4.05%
80 | Cc1c(C)n(Cc2ccccc2)c2ncnc(OC3CCN(CC(=O)NCC4CC4)CC3)c12 | 0.12%
